Test results reported in PubChem BioAssay (NCATS).
Inconclusive results are not listed. Entries that show only a call come without a potency. A number with no mark means an inactive call. The source made the active and inactive calls. The call rests on the fitted dose curve; in most records, active means well fitted curve in the direction sought with a large enough effect; inconclusive means small, poorly fitted or top-dose-only effect, or another doubt; inactive means no such curve, though single readings can be large; an effect the other way counts as inactive or inconclusive.

Key:
[1] = tested on: CRL-7250; assay: Cytotoxic Profiling of Annotated Libraries Using Quantitative High-Throughput Screening (AID 1296008); settings: Five cell lines viability, CellTiter-Glo ATP luminescence, 48-72 h; max response: stronger effect = lower value; further: nearly all actives have a fitted effect of over 60% in size
Method in brief: (§1)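 Cytotoxicity was measured as CellTiter-Glo ATP luminescence, read after 10 min at room temperature. Compound treatment of the cells lasted 48 or 72 hr at 37 degrees Celsius in a qHTS format.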

[2] = tested on: HaCat; assay: as above; settings: Five cell lines viability, CellTiter-Glo ATP luminescence, 48-72 h; max response: stronger effect = lower value
Method in brief: as §1

[3] = tested on: KB-3-1; assay: as above; settings: Five cell lines viability, CellTiter-Glo ATP luminescence, 48-72 h; max response: stronger effect = lower value
Method in brief: as §1

[4] = tested on: NIH3T3; assay: as above; settings: Five cell lines viability, CellTiter-Glo ATP luminescence, 48-72 h; max response: stronger effect = lower value
Method in brief: as §1

[5] = tested on: HACAT; assay: qHTS assay to identify novel small-molecules to repurpose for Merkel cell carcinoma treatment (AID 1296009); settings: MCC and control cell lines, CellTiter-Glo viability, 72 h; at 44.8 µM (top of the series) unless noted; further: nearly all actives have a fitted effect of over 60% in size
Method in brief: (§2)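 Cell viability measured by CellTiter-Glo following 72 hr compound treatment at 37 degree celsius, with NPC and MIPE libraries tested in 8- and 11-point concentration series.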

[6] = tested on: C33A; assay: Primary qHTS to identify gynecologic anti-cancer compounds using libraries of approved drugs and bioactive compounds (AID 1345084); settings: Gynecologic cancer cell panel viability, ATPlite luminescence, 48 h; series mostly up to 57.5 µM; further: nearly all actives have a fitted effect of over 55% in size; further: potency means the concentration at half of the fitted maximal effect
Method in brief: (§3)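 48 h compound exposure at 37 C, 5% CO2; five-point qHTS. ATPlite luminescence readout of cell ATP.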

[7] = tested on: CAOV3; assay: as above; settings: Gynecologic cancer cell panel viability, ATPlite luminescence, 48 h; series mostly up to 57.5 µM
Method in brief: as §3

[8] = tested on: CASKI; assay: as above; settings: Gynecologic cancer cell panel viability, ATPlite luminescence, 48 h; series mostly up to 57.5 µM
Method in brief: as §3

[9] = tested on: Es-2; assay: as above; settings: Gynecologic cancer cell panel viability, ATPlite luminescence, 48 h; series mostly up to 57.5 µM
Method in brief: as §3

[10] = tested on: HeLa; assay: as above; settings: Gynecologic cancer cell panel viability, ATPlite luminescence, 48 h; series mostly up to 57.5 µM
Method in brief: as §3

[11] = tested on: Hek293T; assay: as above; settings: Gynecologic cancer cell panel viability, ATPlite luminescence, 48 h, control line for the selectivity index; series mostly up to 57.5 µM
Method in brief: as §3

[12] = tested on: JEG-3; assay: as above; settings: Gynecologic cancer cell panel viability, ATPlite luminescence, 48 h; series mostly up to 57.5 µM
Method in brief: as §3

[13] = tested on: OV90; assay: as above; settings: Gynecologic cancer cell panel viability, ATPlite luminescence, 48 h; series mostly up to 57.5 µM
Method in brief: as §3

[14] = tested on: PA-1; assay: as above; settings: Gynecologic cancer cell panel viability, ATPlite luminescence, 48 h; series mostly up to 57.5 µM
Method in brief: as §3

[15] = tested on: SKOV3; assay: as above; settings: Gynecologic cancer cell panel viability, ATPlite luminescence, 48 h; series mostly up to 57.5 µM
Method in brief: as §3

[16] = tested on: NIH3T3; assay: qHTS assay to identify novel small-molecules to repurpose for Merkel cell carcinoma treatment (AID 1296009); settings: MCC and control cell lines, CellTiter-Glo viability, 72 h; series mostly up to 44.8 µM; further: nearly all actives have a fitted effect of over 60% in size
Method in brief: as §2

SMILES	outcome [1]	outcome [2]	max response [3] [%]	max response [4] [%]	outcome [5]	Potency [6]	Potency [7]	Potency [8]	Potency [9]	Potency [10]	Potency [11]	Potency [12]	Potency [13]	Potency [14]	Potency [15]	max response [1] [%]	outcome [4]	Potency [16]	outcome [3]
CCC/C=C/C=C/C1CC(O)C2(O)C(=O)OCC12 (stereo not drawn)	inactive	inactive	7.96	4.66	inactive	inactive	inactive	inactive	inactive	inactive	inactive	inactive	inactive	inactive	inactive	–	–	–	–
C=C(CCC1C(C)(O)CCC2C(C)(C)C(O)CCC12C)C(O)CO (stereo not drawn)	–	inactive	-9.88	-4.7	inactive	inactive	inactive	inactive	inactive	inactive	inactive	inactive	inactive	inactive	inactive	-26.3	–	–	–
CN1CCN(C2=Nc3ccccc3Nc3ccc(Cl)cc32)CC1	–	inactive	-4.21	2.15	inactive	inactive	inactive	inactive	inactive	inactive	inactive	inactive	inactive	inactive	inactive	-0.222	–	–	–
CC(=O)c1ccc2c(c1)[C@H](NC(=O)c1ccc(F)c(Cl)c1)[C@H](O)C(C)(C)O2	–	inactive	2.28	–	inactive	inactive	–	inactive	inactive	inactive	inactive	inactive	inactive	inactive	inactive	-9.32	inactive	inactive	–
O=C(NC[C@H]1CN(c2ccc(N3CCOCC3=O)cc2)C(=O)O1)c1ccc(Cl)s1	–	inactive	-11.5	-0.938	inactive	inactive	inactive	inactive	inactive	inactive	inactive	inactive	inactive	inactive	inactive	0.206	–	–	–
COc1cccc(N2CCN(C3=Nc4c(F)cccc4[C@H](CC(=O)O)N3c3cc(C(F)(F)F)ccc3OC)CC2)c1	–	inactive	-13.7	3.41	inactive	inactive	inactive	inactive	inactive	inactive	inactive	inactive	inactive	inactive	inactive	3.02	–	–	–
CC(=O)O[C@@H]1CC[C@@]2(C)[C@H](CC[C@@H]3[C@@H]2C[C@H](OC(C)=O)[C@]2(C)[C@@H](C(C)=O)CC[C@@H]32)C1	–	inactive	-28.9	-22.7	inactive	inactive	inactive	inactive	inactive	inactive	inactive	inactive	inactive	inactive	–	-9.5	–	–	–
CCN(Cc1ccccc1)C(=O)Cn1c(=O)n(C)c2cnc(-c3ccccc3)nc21	–	inactive	–	–	inactive	inactive	–	inactive	inactive	inactive	inactive	inactive	inactive	inactive	–	-1.74	inactive	inactive	inactive
C/C=C(\C)C(=O)OC1C[C@@]2(COC(C)=O)O[C@H]2/C=C\[C@@]2(C)O[C@@H]2[C@H]2OC(=O)C(COC(C)=O)=C12 (stereo partly drawn)	–	inactive	7.77	3.22	inactive [at 17.4 µM]	inactive	inactive	inactive	inactive	inactive	inactive	inactive	inactive	inactive	–	-2.2	–	–	–
CC(C)(Cc1nc(-c2ccc(O)cn2)no1)C(=O)NC1=C(C(=O)O)CCCC1	–	inactive	2.15	-20.8	inactive	inactive	inactive	inactive	inactive	inactive	inactive	inactive	inactive	inactive	inactive	-1.84	–	–	–
CCC(C)C1NC(=O)C(Cc2ccccc2)NC(=O)C(CCCCCC(=O)C(O)CO)NC(=O)C2CCCCN2C1=O (stereo not drawn)	–	inactive	–	–	inactive [at 17.4 µM]	inactive	–	inactive	inactive	inactive	inactive	inactive	–	–	inactive	-4.29	inactive	inactive	inactive
CC/C=C\CC1C(=O)C=CC1(CCCCC1CCC(=O)O1)OC(C)=O (stereo not drawn)	inactive	inactive	4.62	4.76	inactive	inactive	inactive	inactive	inactive	inactive	inactive	inactive	inactive	inactive	–	–	–	–	–
COc1cc(C(=O)NC(=S)Nc2cccc(NC(=O)c3ccccc3)c2)cc(OC)c1OC	–	inactive	6.94	4.46	inactive	inactive	inactive	inactive	inactive	inactive	inactive	inactive	inactive	inactive	inactive	-13	–	–	–
COC1C=C(C)C(O)(CO)C2(C)CCCC(C)(C)C12 (stereo not drawn)	inactive	inactive	2.43	-0.263	inactive	inactive	inactive	inactive	inactive	inactive	inactive	inactive	inactive	inactive	inactive	–	–	–	–
CC[C@H](C)/C=C(C)/C=C/C1=CC2=C(Cl)C(=O)[C@](C)(O)[C@H](OC(C)=O)[C@H]2CO1	–	inactive	-1.44	–	inactive	inactive	–	inactive	inactive	inactive	inactive	inactive	inactive	inactive	inactive	-9.34	inactive	inactive	–
C[C@@H](NC(=O)C(=O)c1c[nH]c2ccc([N+](=O)[O-])cc12)c1ccccc1	inactive	inactive	-11	3.7	inactive	inactive	inactive	inactive	inactive	inactive	inactive	inactive	inactive	inactive	inactive	–	–	–	–
O=C(O)C1=CO[C@@H](O[C@@H]2O[C@H](CO)[C@@H](O)[C@H](O)[C@H]2O)[C@@H]2C(CO)=CC[C@H]12	–	inactive	6.01	-3.54	inactive	inactive	inactive	inactive	inactive	inactive	inactive	inactive	inactive	inactive	inactive	-1.39	–	–	–
C=C(C)C1CCC2(C(=O)O)CCC3(C)C(CCC4C5(C)C(C=O)C(O)C(C)(C)C5CCC43C)C12 (stereo not drawn)	–	inactive	–	0.383	inactive [at 17.4 µM]	inactive	inactive	inactive	inactive	inactive	inactive	inactive	inactive	inactive	inactive	-7.47	–	–	inactive
COc1ccc(NC(=O)c2ccc(-c3ccc(C(=N)N)cc3C)cc2)cc1N1CCN(C)CC1	–	inactive	-9.57	2.92	inactive	inactive	inactive	inactive	inactive	inactive	inactive	inactive	inactive	inactive	–	4.07	–	–	–
NC(=O)c1cccc2[nH]c(-c3ccc(C4CCCN4)cc3F)nc12 (stereo not drawn)	inactive	inactive	–	–	inactive	17.8 µM (active)	10 µM (active)	–	15.8 µM (active)	–	12.6 µM (active)	11.2 µM (active)	–	–	14.1 µM (active)	–	inactive	inactive	inactive
CC(=O)O[C@]1(C(C)=O)CC[C@H]2[C@@H]3CCC4=CC(=O)CCC4=C3[C@@H](c3ccc(N(C)C)cc3)C[C@@]21C	inactive	inactive	-14.7	-1.52	inactive	inactive	inactive	inactive	inactive	inactive	inactive	inactive	inactive	inactive	inactive	–	–	–	–
CCCCC1CCC(c2nc(-c3ccncc3)no2)CC1 (stereo not drawn)	–	inactive	-26.8	-3.82	inactive	inactive	inactive	inactive	inactive	inactive	inactive	inactive	inactive	inactive	–	-23.2	–	–	–
CC(=O)O[C@@H]1C[C@@]2(C)C(CC[C@]3(C)C2CC=C2C4CC(C)(C)CC[C@]4(C(=O)O)CC[C@]23C)C(C)(C)[C@H]1O (stereo partly drawn)	–	inactive	-16.7	-4.52	inactive [at 17.4 µM]	inactive	inactive	inactive	inactive	inactive	inactive	inactive	inactive	inactive	–	3.23	–	–	–
Cc1cccc(N2CCN(C(=O)c3cc(S(=O)(=O)N(C)C)ccc3N3CCCC3)CC2)c1C	–	inactive	–	-5.43	inactive	inactive	inactive	inactive	inactive	inactive	inactive	inactive	inactive	inactive	inactive	-10.2	–	–	inactive
CC12CCC3C1C(c1c(cc(O)c(C(=O)c4ccccc4)c1O)O2)C3(C)C (stereo not drawn)	–	inactive	-20.8	-2.16	inactive	inactive	inactive	inactive	inactive	inactive	inactive	inactive	inactive	inactive	inactive	3.27	–	–	–
CC(=O)OC1CC(C)C2(CCC3(CC(=O)OC3O)O2)C2(C)CCCC(C)(C)C12 (stereo not drawn)	inactive	inactive	0.411	0.0681	inactive [at 17.4 µM]	inactive	inactive	inactive	inactive	inactive	inactive	inactive	inactive	inactive	inactive	–	–	–	–
COC(=O)C(Cc1ccc(OCCn2c(=O)sc3cc(C(=O)c4ccccc4)ccc32)cc1)C(=O)OC	–	inactive	0.264	2.75	inactive	inactive	inactive	inactive	inactive	inactive	inactive	inactive	inactive	inactive	inactive	-17	–	–	–
CCCN(CCc1ccsc1)C1CCc2c(O)cccc2C1 (stereo not drawn)	–	inactive	0.967	–	inactive	inactive	–	inactive	inactive	inactive	inactive	inactive	inactive	inactive	inactive	4.38	inactive	inactive	–
C[C@@H](NC(=O)c1ccc(C#Cc2cccc(F)c2)cn1)C(C)(C)O	–	inactive	7	2.74	inactive	inactive	inactive	inactive	inactive	inactive	inactive	inactive	inactive	inactive	inactive	-12.8	–	–	–
